NPC1 promoter act – activators of NPC1 promoter; 320,000 tested, 2.4% active; AID 485313; Huh7 NPC1 promoter luciferase reporter, 24 h; Potency, µM (doses to about 9.22 µM), for inactives: top-dose activation, hits mostly activators; also: % of control where 0% means no effect; nearly all actives have a fitted effect of over 60% in size
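Compounds in DMSO were transferred onto Huh7 NPC1-luciferase reporter cells pre-incubated 2 h; after 24 h at 37 °C, Amplite reagent was dispensed and luminescence recorded 10 min later.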
FLuc counter – counter-screen for miR-21 project: firefly luciferase inhibitors or activators. P08659. purified FLuc, Km substrates, luminescence inhibition. Potency, µM (highest dose often 57.5 µM), without a hit: at the highest dose activity change, negative = inhibition, usual class: inhibitors. 360,000 tested, 6.9% active. AID 588342;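 also: plate controls were vehicle for no effect and reference inhibitor for full effect; nearly all actives have a fitted effect of over 55% in size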
Target sequence (P08659 whole entry, looked up): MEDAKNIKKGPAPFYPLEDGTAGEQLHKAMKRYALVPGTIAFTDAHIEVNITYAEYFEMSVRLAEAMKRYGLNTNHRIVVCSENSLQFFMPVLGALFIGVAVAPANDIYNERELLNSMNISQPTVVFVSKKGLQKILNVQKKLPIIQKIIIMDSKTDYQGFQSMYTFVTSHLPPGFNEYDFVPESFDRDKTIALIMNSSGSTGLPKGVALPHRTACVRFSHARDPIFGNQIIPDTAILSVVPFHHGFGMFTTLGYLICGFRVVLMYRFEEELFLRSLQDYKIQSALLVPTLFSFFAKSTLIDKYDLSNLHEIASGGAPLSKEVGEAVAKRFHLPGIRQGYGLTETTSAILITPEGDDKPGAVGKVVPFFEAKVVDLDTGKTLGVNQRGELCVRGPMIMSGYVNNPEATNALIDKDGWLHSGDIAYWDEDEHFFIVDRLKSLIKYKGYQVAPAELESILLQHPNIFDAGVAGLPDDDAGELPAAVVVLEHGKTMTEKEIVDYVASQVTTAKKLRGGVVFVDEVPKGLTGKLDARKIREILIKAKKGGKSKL
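Purified P. pyralis luciferase (10nM final) with 10uM D-luciferin and 10uM ATP (Km levels) in 50mM Tris acetate pH 7.5, 10mM Mg acetate, 0.01% Tween-20, 0.05% BSA; qHTS 6-point titration, ~60 µM downward; luminescence read.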
SMN2 splice enh – SMN2 splice variant enhancement; HEK293 SMN2-luciferase splicing reporter, luminescence, 30-36 h; Potency, µM (doses to about 46.1 µM), inactives show at the highest dose activity change, positive = activation, most hits filed as activators; 210,000 tested, 2.8% active; also: % of control where 0% means no effect; nearly all actives have a fitted effect of over 55% in size
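qHTS luciferase splicing reporter: luminescence rises when SMN2 exon 7 is included in transfected HEK293 cells. Compound exposure lasted 30-36 h at 37C, with 4.5 mM final sodium butyrate as control, followed by a ONE-Glo read.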
Rab9 prom act – activators of Rab9 promoter; Huh7 Rab9 promoter-luciferase reporter, luminescence, 24 h; 320,000 tested, 2.8% active; Potency, µM (series often up to 9.22 µM), for inactives: top-dose activation, negative = inhibition, hits mostly activators; also: % of control where 0% means no effect; nearly all actives have a fitted effect of over 60% in size
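Huh7 cells stably carrying Rab9 promoter–luciferase reporter, plated 1500 cells/well, compound added after 2 h and incubated 24 h at 37 °C; luciferase luminescence then read after 10 min with detection reagent.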
ELG1 genotoxic – induces genotoxicity in HEK293T cells with luciferase-tagged ELG1. HEK293T ELG1-luciferase reporter, luminescence, 16 h. Potency, µM (titrated, usually from 46 µM), without a hit: at the highest dose activity change, positive = activation, most hits filed as activators. 330,000 tested, 1.3% active. AID 504466; also: % of control where 0% means no effect; nearly all actives have a fitted effect of over 60% in size
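HEK293T cells expressing luciferase-tagged ELG1 were treated with compound or DMSO for 16 hr at 37°C. Luciferase activity was then read after 30 min with ONE-Glo at room temperature; rising signal flags genetic stress.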
* = called active by the depositor; ? = inconclusive; / = no result given; [ ] = remark or other dose. An excerpt weighted towards active compounds, which were near 7.4% of everything screened. Calls follow the shape of the dose curve; as a rule, active = well fitted curve in the direction sought with a large enough effect; inconclusive = small, poorly fitted or top-dose-only effect, or another doubt; inactive = no such curve, though single readings can be large; an effect the other way counts as inactive or inconclusive. Potency is read from the fitted curve at half-maximal effect.

SMILES	NPC1 promoter act	FLuc counter	SMN2 splice enh	Rab9 prom act	ELG1 genotoxic
O=C1c2ccccc2C(=O)N1CCCc1c[nH]c2ccccc12	3%	-18%	0%	18%	-2%
COc1ccc(CNC(=O)CN2C(=O)NC3(CCCCCCC3)C2=O)cc1	/	/	/	/	-1%
CCN(CC(=O)NCc1ccc(Cl)cc1)C(=O)Cc1ccccc1[N+](=O)[O-]	2.5µM*	?	/	3.5µM*	?
CC(=O)c1ccc(NC(=O)C(C)Sc2nnc3ccccn23)cc1 (stereo not given)	0%	1%	/	-5%	1%
O=C(Cn1ncc2ccsc2c1=O)N1CCN(c2ccccc2)CC1	/	5%	-5%	/	/
CCN(CC(=O)Nc1ccc(OC)cc1)C(=O)c1ccc2ccccc2c1	/	/	/	/	-1%
COc1ccc(N2CCN(CCCNC(=O)c3sc4ncccc4c3-n3cccc3)CC2)cc1	/	3%	/	/	/
O=C(CSc1nnc(NC(=O)c2ccc(F)cc2)s1)NC1CC1	2.5µM*	5.4µM*	/	?	?
Cc1ccc([N+](=O)[O-])cc1S(=O)(=O)Nc1ccc(OCC(=O)N2CCOCC2)cc1	-2%	-2%	/	0%	3%
CC(C)CC(=O)NNC(=S)Nc1ccc(S(N)(=O)=O)cc1	-3%	-19%	7%	3%	-1%
COc1ccccc1N1CCN(C(=O)/C=C/c2ccc3c(c2)OCO3)CC1	-3%	-9%	-10%	1%	-6%
O=C(Nc1cccc(Cl)c1)N1CCN(Cc2ccccc2)CC1	?	15µM*	10µM*	?	21µM*
O=C(Nc1nnc(-c2ccc3c(c2)CCCC3)o1)c1ccccc1Cl	2%	24µM*	16%	7%	-1%
Cc1sc2nc3c4ccccc4c(NCc4ccco4)nn3c(=O)c2c1C	?	7.6µM*	10µM*	2.8µM*	7.1µM*
O=C(c1ccc2c(c1)OCO2)N1CCCc2ccccc21	3%	?	/	-2%	?
O=C(c1cc2c(s1)-c1ccccc1OC2)N1CCc2ccccc2C1	11%	?	20µM*	21%	17%
Cc1cc(N2CCCCC2)nc2ccc(NC(=O)CCC(=O)NCCC(C)C)cc12	?	7.6µM*	65%	3.2µM*	?
COc1ccc(/C=C/C(=O)NCCOc2ccc(C)cc2)cc1	-1%	?	13%	1%	1%
O=C(NCCc1ccc(F)cc1)c1cc(-c2ccncc2)nc2ccccc12	-3%	4%	/	-6%	-8%
Cc1csc(CN(C)C(=O)CC2C(=O)NCCN2Cc2ccc(F)c(F)c2)n1 (stereo not given)	0%	0%	/	4%	7%
Cc1ccc(-n2ncc3c(NCCc4ccccc4)ncnc32)cc1	/	24µM*	/	/	/
CC(Cc1cccnc1)NC(=O)c1cc(COc2c(F)cccc2F)on1 (stereo not given)	-6%	4%	/	12%	-8%
COCCCC1CCN(C(=O)c2cc(COc3cc(C)ccc3C)on2)CC1	2.5µM*	12µM*	/	3.5µM*	?
Cc1cc2nn(-c3ccccc3)nc2cc1NC(=O)COc1ccc(Cl)cc1	/	1%	11%	/	/
CC(C)C[C@H](NC(=O)c1[nH]cnc1C(=O)N[C@@H](C)c1ccccc1)C(=O)OCc1ccccc1	7%	-1%	/	-17%	-11%
SMILES	NPC1 promoter act	FLuc counter	SMN2 splice enh	Rab9 prom act	ELG1 genotoxic
CC(=O)c1sc(NC(=O)c2ccc(Br)o2)nc1C	?	19µM*	/	27%[1.84 µM]	16µM*
CC(C)NC(=O)N1CC2(CCN(C(=O)c3cccn3C)CC2)C1	/	/	-10%	/	/
CS(=O)(=O)N(CC(=O)N1CCOCC1)c1cccc(F)c1	-4%	-3%	/	-2%	-5%
COc1cccc(C(=O)Nc2nnc(SCC(=O)NC3CCCC3)s2)c1	?	2.7µM*	/	?	?
CSc1nc2ccc(NC(=O)c3ccc(F)c(F)c3)cc2s1	?	?	16µM*	?	?
Cc1ccc(C)c(S(=O)(=O)N2CCCCC2CCNC(=O)C(=O)NCc2ccccc2)c1 (stereo not given)	-2%	3%	/	-1%	-4%
COc1ccc(S(=O)(=O)NCC(c2ccc(F)cc2)N2CCN(C)CC2)cc1 (stereo not given)	-1%	2%	/	0%	1%
O=C(Nc1ccc(Oc2cccc3ccccc23)cc1)c1ccco1	4%	24µM*	-54%	13%	?
O=C(CCNS(=O)(=O)c1ccc2c(c1)CCN2C(=O)C1CC1)N1CCN(c2cccc(Cl)c2)CC1	/	-9%	/	/	/
CC1(c2ccc3noc(-c4ccc(F)cc4)c3c2)OCCO1	1%	?	-72%	-2%	-1%
O=C(Nc1ccc2c(c1)CCC2)c1cc(S(=O)(=O)Nc2ccc(F)cc2)c(Cl)cc1Cl	-4%	?	-92%	-7%	-6%
Cc1ccc(C(=O)COC(=O)c2cccc(O)c2)s1	15%	0.43µM*	/	4%	2%
Nc1cc(N)nc(SCc2ccccc2)n1	?	19µM*	11µM*	2.8µM*	?
CCCCn1cnc2sc(-c3ccccc3)cc2c1=O	1.4µM*	5.4µM*	24%	1.6µM*	?
COc1ccc(-c2nnc(NC(=O)c3cccs3)s2)c(OC)c1	4%	?	/	0%	?
COC(=O)c1cccc(NC(=O)c2nsc3ccccc23)c1	/	0.95µM*	?	/	/
CCOC(=O)Nc1c(Cl)n(C)c(=O)n(C)c1=O	-4%	2%	/	0%	-4%
O=C(NC(=S)Nc1ccccc1O)c1ccc(Cl)cc1Cl	?	19µM*	24%	?	?
O=C(C1CCCO1)N1CCN(C(=S)Nc2cccc(F)c2)CC1 (stereo not given)	1%	3%	/	-4%	-1%
CCOC(=O)/C(C#N)=C\c1ccc(N2CCN(C)CC2)cc1	-1%	12µM*	1%	-3%	4%
CCN(CC)C(=O)CSC(=Nc1ccccc1F)NC#N	?	-2%	14µM*	4µM*	?
COc1cccc(N2CCN(C(=O)c3ccc4nc(N5CCC(C)CC5)sc4c3)CC2)c1	?	9.5µM*	-25%	?	?
Cc1nc(-c2ccccc2)nc(-c2ccccc2)n1	-2%	-11%	/	-1%	2%
Cc1cc(/C=C(\C#N)C(=O)NCC2CCCO2)c(C)n1-c1ccc(Cl)cc1 (stereo not given)	?	4.3µM*	/	3.5µM*	1%
Cc1ccc(NC(=O)c2cc3ccccc3o2)nc1	4µM*	1.9µM*	/	3.2µM*	0.73µM*
O=C(CSc1nnc(NC(=O)c2ccco2)s1)NC1CCCC1	-2%	-15%	16%	1%	1%
CCOC(=O)c1ccc(NC(=O)C2CCCO2)cc1 (stereo not given)	?	?	43%	6.3µM*	27%
CN1CCN(C(=O)c2cccc(COc3cc(Cl)ccc3Cl)c2)CC1	3.2µM*	?	10µM*	1.1µM*	?
N#CC1=C(N)N(c2cccc(Cl)c2)C2=C(C(=O)CCC2)C1c1cc(CN2CCOCC2)cs1 (stereo not given)	/	-8%	10%	/	/
Cc1ccc(C(=O)Nc2ccccc2C(=O)NC(Cc2c[nH]c3ccccc23)C(=O)O)cc1 (stereo not given)	11%	11µM*	23%	21%	9%
